Data as given in PubChem BioAssay (NCI).
About 79,000 compounds went through this panel and 15% of them were active in at least one assay; those are over-represented in the sample as a whole. A number with no mark means an inactive call. Active and inactive are the calls of the source. Rule as the data show it: active = growth inhibition above about 70%; inactive = the rest.

Tests used:
[1] = NCI Yeast Anticancer Drug Screen. Data for the rad50 strain (AID 155);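 also: 0% = growth of vehicle-only cultures of the same strain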; conditions: S. cerevisiae rad50 strain growth inhibition, active compounds read high
Summary of the method: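 Growth of the mutant yeast was measured after compound exposure and referenced to vehicle-treated cultures.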

[2] = NCI Yeast Anticancer Drug Screen. Data for the mec2-1 strain (AID 157); conditions: S. cerevisiae mec2-1 strain, active compounds read high
Summary of the method: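 Mutant yeast (mec2-1) grown with compound; growth inhibition relative to vehicle control reported.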

[3] = NCI Yeast Anticancer Drug Screen. Data for the sgs1 mgt1 strain (AID 161);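 also: 0% = growth of cultures given vehicle only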; conditions: S. cerevisiae sgs1 mgt1 strain, active compounds read high
Summary of the method: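 Percent growth inhibition was derived by comparing compound-exposed mutant yeast with vehicle-exposed cultures. The strain carries alterations in DNA damage repair.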

[4] = NCI Yeast Anticancer Drug Screen. Data for the cln2 rad14 strain (AID 165);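 also: 0% = growth equal to vehicle treated cultures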; conditions: S. cerevisiae cln2 rad14 strain, active compounds read high
Summary of the method: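 Readout is yeast growth inhibition versus vehicle-treated controls, using a strain with cln2 and rad14 alterations exposed to compound.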

[5] = NCI Yeast Anticancer Drug Screen. Data for the bub3 strain (AID 167); conditions: S. cerevisiae bub3 mutant strain, active compounds read high
Summary of the method: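 Whole-cell yeast assay. The mutant strain was incubated with compounds, and growth inhibition was determined by comparison with vehicle-treated cells.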

[6] = NCI Yeast Anticancer Drug Screen. Data for the mlh1 rad18 strain (AID 175); conditions: S. cerevisiae mlh1 rad18 strain growth inhibition, active compounds read high
Summary of the method: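 Genetically defined yeast (DNA repair-deficient) exposed to compounds; growth inhibition determined relative to vehicle.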

[7] = at 5.0 µM (retest, dose inferred, filed as 0.5)
[8] = at 50.0 µM (retest, dose inferred, filed as 5.0)

Compound | growth inhibition [1, 7] | growth inhibition [1, 8] | growth inhibition ([1]; at 50.0 µM) | growth inhibition [2, 7] | growth inhibition [2, 8] | growth inhibition ([2]; at 50.0 µM) | growth inhibition [3, 7] | growth inhibition [3, 8] | growth inhibition ([3]; at 50.0 µM) | growth inhibition [4, 7] | growth inhibition [4, 8] | growth inhibition ([4]; at 50.0 µM) | growth inhibition [5, 7] | growth inhibition [5, 8] | growth inhibition ([5]; at 50.0 µM) | growth inhibition [6, 7] | growth inhibition [6, 8] | growth inhibition ([6]; at 50.0 µM)
COc1cc2c(cc1OC)NCC1COc3c(ccc(OC)c3OC)C1=N2 (stereo not given) | 12% | 14% | -44.9% | 14% | 8% | -6.65% | 15% | 17% | -18.4% | 19% | 17% | 11.1% | 17% | 22% | 16% | 12% | 24% | -37.8%
N#Cc1ncc(Cl)cc1[N+](=O)[O-] | 93% (active) | 98% (active) | 99.5% (active) | 80% (active) | 99% (active) | 99.7% (active) | 93% (active) | 99% (active) | 99.5% (active) | 59% | 98% (active) | 99.2% (active) | 70% (active) | 98% (active) | 99.6% (active) | 75% (active) | 98% (active) | 99.5% (active)
Fc1ccc(NC(=S)SCc2ccc(Cl)c(Cl)c2)c(F)c1 | 13% | 98% (active) | 98.5% (active) | 7% | 99% (active) | 97.3% (active) | 6% | 98% (active) | 99.2% (active) | -6% | 97% (active) | 98.8% (active) | 11% | 98% (active) | 99% (active) | 9% | 95% (active) | 99% (active)
CCN1C2=NC(=O)N(C)C(=O)C2(Cl)C(C(SC)S(=O)(=O)c2ccc(C)cc2)c2ccccc21 (stereo not given) | 22% | 22% | 88.1% (active) | 7% | 7% | 86.3% (active) | 15% | 15% | 81.7% (active) | 18% | 18% | 90% (active) | 1% | 1% | 89.5% (active) | 2% | 2% | 84.7% (active)
Cc1nc2c(O)c3c(c(O)c2nc1C)C1C=CC3CC1 | 30% | 83% (active) | 64% | 16% | 89% (active) | 66.2% | 30% | 84% (active) | 77.5% (active) | 22% | 30% | 14.2% | 39% | 91% (active) | 84.7% (active) | 20% | 82% (active) | 14.2%
CCCCN1CCN(c2ccc([N+](=O)[O-])c3no[n+]([O-])c23)CC1 | 97% (active) | 99% (active) | 90.5% (active) | 94% (active) | 99% (active) | 93.2% (active) | 90% (active) | 99% (active) | 90.2% (active) | 43% | 98% (active) | 88.2% (active) | 58% | 98% (active) | 91.2% (active) | 96% (active) | 99% (active) | 90.5% (active)
COc1cccc(C=Nc2ccc(I)cc2)c1O.COc1cccc(C=Nc2ccc(I)cc2)c1O.[Co] | 15% | 56% | 29.4% | 11% | 25% | 11.7% | 12% | 31% | 30.2% | 10% | 19% | 21% | 10% | 9% | 52.1% | 13% | 37% | 19.2%
OCCC1CCN(CC/C=C2/c3ccc(F)cc3Sc3ccc(C(F)(F)F)cc32)CC1 | 26% | 59% | 37.4% | 7% | 45% | 62.9% | 21% | 68% | 82.6% (active) | 18% | 52% | 71.4% (active) | 4% | 38% | 64.5% | 24% | 56% | 88.2% (active)
CN(C)CCOc1cc2c(c3ccccc13)-c1ccccc1C2=O | 93% (active) | 99% (active) | 99.7% (active) | 14% | 99% (active) | 99.3% (active) | 20% | 100% (active) | 99.4% (active) | 12% | 96% (active) | 99% (active) | 6% | 99% (active) | 99.6% (active) | 21% | 100% (active) | 99.1% (active)
Cc1n(CC(C)C)c2c([n+]1CC(=O)c1ccc([N+](=O)[O-])cc1)C(=O)c1ccccc1C2=O | 56% | 92% (active) | 88.2% (active) | 25% | 98% (active) | 90.7% (active) | 44% | 98% (active) | 91.3% (active) | 66% | 98% (active) | 89.8% (active) | 84% (active) | 98% (active) | 89.9% (active) | 47% | 96% (active) | 90.2% (active)
